Source: PubChem
Rows were chosen to be rich in hits. Some 10% of all compounds tested hit in one or more screens of this group.
SW480 rerep = A quantitative high throughput screen for small molecules that induce DNA re-replication in SW480 colon adenocarcinoma cells. SW480 DNA re-replication, Hoechst DNA content imaging, 48 h. Potency, µM (titrated, usually from 46.1 µM), inactives show top-dose re-replication activation, most hits filed as activators. actives 1.8% (n = 340,000); note: % of control where 0% means no effect; nearly all actives have a fitted effect of over 55% in size
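Quantitative HTS format with DMSO vehicle controls; 48 hr drug incubation at 37 C, then 40 min Hoechst staining and scanning imager measurement at 405 nm excitation.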
RORg inh = qHTS for inhibitors of ROR gamma transcriptional activity | Drosophila S2 Gal4-RORgamma UAS-luciferase reporter, 20 h | Potency, µM (series often up to 53.6 µM), without a hit: at the top dose activity change, negative = inhibition, hits mostly inhibitors | actives 5.4% (n = 310,000) | AID 2551, 2010; note: % is set by controls: 0 for no effect and ±100 for the full control effect; nearly all actives have a fitted effect of over 60% in size
Target sequence (P51450 whole entry, looked up, the tested form may be a part): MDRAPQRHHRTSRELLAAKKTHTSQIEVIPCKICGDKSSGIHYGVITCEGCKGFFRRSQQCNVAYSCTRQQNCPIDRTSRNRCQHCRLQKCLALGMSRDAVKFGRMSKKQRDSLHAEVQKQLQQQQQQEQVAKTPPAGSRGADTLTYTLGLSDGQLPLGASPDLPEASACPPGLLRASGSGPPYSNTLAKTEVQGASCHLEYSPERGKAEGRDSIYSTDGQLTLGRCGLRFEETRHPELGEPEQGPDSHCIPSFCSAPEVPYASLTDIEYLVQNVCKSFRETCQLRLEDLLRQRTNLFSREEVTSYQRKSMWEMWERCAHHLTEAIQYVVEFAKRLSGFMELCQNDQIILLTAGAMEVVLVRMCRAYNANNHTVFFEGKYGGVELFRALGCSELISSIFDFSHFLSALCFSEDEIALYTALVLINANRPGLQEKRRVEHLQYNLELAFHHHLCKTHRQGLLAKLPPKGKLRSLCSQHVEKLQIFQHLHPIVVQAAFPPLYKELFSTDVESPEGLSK
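ROR gamma transcriptional activity was tracked as Gal4-UAS luciferase output in stably transfected Drosophila Schneider cells, with compound added 1 hr before 700 uM copper sulfate induction and a 20 hr ambient-temperature incubation.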
Gal4-VP16 FLuc = VP16 counterscreen qHTS for inhibitors of ROR gamma transcriptional activity; Drosophila S2 Gal4-VP16 UAS-luciferase, luminescence, 20 h; AID 2546, 2010; Potency, µM (titrated, usually from 53.6 µM), inactives show at the top dose activity, negative = inhibition, hits mostly inhibitors; actives 3.5% (n = 310,000);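 note: Gal4-VP16 expression switched on by copper sulfate through the metallothionein promoter; % is set by controls: 0 for no effect and ±100 for the full control effect; nearly all actives have a fitted effect of over 50% in size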
ELG1 repair inh = qHTS screen for small molecules that inhibit ELG1-dependent DNA repair in human embryonic kidney (HEK293T) cells expressing luciferase-tagged ELG1; HEK293T ELG1-luciferase reporter, luminescence, 16 h; DNA damage induced by 5-fluorouridine; Potency, µM (titrated, usually from 46.1 µM), for the others: at the top dose activity change, negative = inhibition, actives largely listed as inhibitors; actives 2.3% (n = 330,000); AID 504467, 2011; note: % is set by controls: 0 for no effect and ±100 for the full control effect; nearly all actives have a fitted effect of over 55% in size
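Quantitative HTS, concentration-response format. 2,000 cells/well co-treated with 5-fluorouridine and compound, 16 hr in 5% CO2 at 37 °C; ONE-Glo luminescence read after 30 min.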
MCF10A rerep = A quantitative high throughput screen for small molecules that induce DNA re-replication in MCF 10a normal breast cells; Potency, µM (top dose mostly 46.1 µM), inactives show at the top dose activity, positive = re-replication, actives largely listed as activators; MCF 10A DNA re-replication, Hoechst nuclear intensity, 48 h; AID 624296, 2012; actives 2.9% (n = 350,000); note: % of control where 0% means no effect; nearly all actives have a fitted effect of over 50% in size
* = called active by the depositor; ? = inconclusive; · = no result given; ! = not active in a repeat; [ ] = dose if it differs, or a comment. Calls come from the whole dose curve; as a rule, active = well fitted curve in the direction sought with a large enough effect; inconclusive = small, poorly fitted or top-dose-only effect, or another doubt; inactive = no such curve, though single readings can be large; an effect the other way counts as inactive or inconclusive. Potency is the fitted concentration of half-maximal effect.

SMILES	SW480 rerep	RORg inh	Gal4-VP16 FLuc	ELG1 repair inh	MCF10A rerep
C1=C(CCNCC2CC2)CCCC1	-4%	5µM*	-6%	-1%	3%
O=C(Nc1ncc(Cc2ccc(Cl)cc2Cl)s1)c1ccc([N+](=O)[O-])cc1	-119%	2.2µM*	3.5µM*	-21%	2%
CCOC(=O)C(C)Sc1ncc(OC)c(Sc2ccc(Cl)cc2)n1 (centres undefined)	-3%	-1%	2%	2%	?
C[n+]1c2n(c3ccccc31)N=C(c1ccccc1)CS2	?	16%	6%	5.8µM*!	?
N#CCCn1cc(/C=N/NC(N)=S)c(-c2ccc(-c3ccccc3)cc2)n1	?	1.1µM*	3.2µM*	26µM*	?
C/C(=N\NC(=O)c1cc(-c2ccncc2)nc2ccccc12)c1ccc(N2CCOCC2)cc1	-22%	-38%	-1%	-4%	5.8µM*
c1ccc(Cn2cc(CSc3ccccc3)nn2)cc1	-7%[9.22 µM]	37%	21%	?	0%
CCC1=C(c2ccc(OC)cc2)CCC(C(=O)O)C1C (centres undefined)	0%	·	·	·	-3%
Cc1cccc(C(=O)Nc2ccc(S(=O)(=O)Nc3nc(C)cc(C)n3)cc2)c1	16%	-2%	-3%	7%	?
Cc1onc(-c2ccccc2)c1C(=O)c1c[nH]c(C(=O)NCc2ccncc2)c1	6%	37%	1%	13µM*	5%
CCn1c(-c2ccc([N+](=O)[O-])cc2)n[nH]c1=S	-10%	11µM*	-24%	-6%	11%
O=C(Nc1nnc(C2CC2)o1)c1ccc(S(=O)(=O)N2CCCCC2)cc1	20%	0.89µM*	0.56µM*	17%	10%
CCOC(=O)Cc1csc(NC(=O)COc2ccc(N(C)S(=O)(=O)c3ccc(C)cc3)cc2)n1	-3%	16%	-6%	18µM*	17%
Cc1nn(Cc2ccc(C(=O)Nc3ccccc3C(F)(F)F)o2)c(C)c1Br	-10%	-24%	?	?	?
CN1C(=O)/C(=C/c2ccccc2OCc2ccc(C(=O)O)cc2)NC1=S	1%	10%	-21%	5%	-13%
CCN(C(=O)CSc1nc2cc(C(=O)OC)ccc2c(=O)n1Cc1ccco1)c1cccc(C)c1	-9%	36%	2%	7.3µM*	-2%
O=S(=O)(Nc1ccc(-c2nc3cccnc3s2)cc1)c1ccccc1F	23µM*	-6%	3%	?	?
COc1ccc(/C=N/NC(=O)c2nc(-c3ccccc3)cc(-c3ccccc3)n2)cc1OC	-3%	35%	-5%	4.1µM*	-8%
O=C(COC(=O)c1nc(Cl)ccc1Cl)NCc1ccc(Cl)cc1	-4%	·	·	-1%	-9%
Cc1cc(C)c2cc(C#N)c(SCC(=O)NCc3ccco3)nc2c1	?	13µM*	?	-14%	?
CC(=O)NC(CC(C)C)C(=O)NC(Cc1ccccc1)C(=O)CCl (centres undefined)	17%	·	·	·	8.2µM*
Cc1cc(C)c(S(=O)(=O)Nc2ccc3c4c(cccc24)CC3)c(C)c1	?	11µM*	?	?	0.37µM*
Cc1c(Cl)cccc1NC(=S)NC(=O)CCN1C(=O)c2ccccc2C1=O	-1%	16µM*	?	14%	-2%
Cc1ccc(OCC(=O)NNC(=O)c2ccc(NC(=O)C3CC3)cc2)c(C)c1	-20%	?	-1%	-2%	5%
CC(=O)c1cccc(N(CC(=O)NC2CCCCC2)C(=O)c2csnn2)c1	-22%	-6%	-6%	5%	-24%
SMILES	SW480 rerep	RORg inh	Gal4-VP16 FLuc	ELG1 repair inh	MCF10A rerep
Cc1ccc2c(CN3CCN(CCO)CC3)cc(=O)oc2c1	-14%	9%[10 µM]	2%	13%	693%[0.0737 µM]
Cc1ccccc1-n1c(-c2ccncc2)n[nH]c1=S	-8%	13µM*	-18%	14%	0%
CCN1C(=O)[C@H]2[C@H]3CN=C(SC)N3[C@@](C)(C(=O)OC)[C@H]2C1=O	-2%	·	·	·	5%
O=C(/C=C/c1cccnc1)c1ccc([N+](=O)[O-])cc1	?	?	?	-10%	?
CCOc1ccc(N2C(=O)CC(SCc3nc4ccccc4[nH]3)C2=O)cc1 (centres undefined)	1%	11µM*	?	16%	-4%
Cc1cc(C)c(S(=O)(=O)N2CCN(CCN3C(=O)c4cccc5cccc(c45)C3=O)CC2)cc1[N+](=O)[O-]	-11%	-6%	7%	3.7µM*	-11%
Cc1cccc(-c2[nH]c(C(C)(C)C)nc2-c2ccc3c(c2)OCO3)n1	·	1.8µM*	7.1µM*	·	·
CN1CCC(N(C)C(=O)c2ccc(Cl)c(S(=O)(=O)N(C)c3ccc(Cl)cc3)c2)CC1	-9%	·	·	-16%	?
CC(=O)Oc1ccc(C2(C)CC(C)(C)NC(=S)N2C)c(OC(C)=O)c1 (centres undefined)	19%	13µM*	?	12%	1.3µM*
CCN1C[C@@H]2[C@@H]3C(=O)N(Cc4ccccc4)C(=O)[C@@H]3[C@](Cc3ccccc3)(C1=O)N2C(=O)c1ccc(C)cc1	-5%	·	·	·	-31%
Cc1cccc(CS(=O)(=O)c2nnc([C@H](Cc3ccccc3)NC(=O)OC(C)(C)C)o2)c1	?	11µM*	11µM*	3%	3.3µM*
Cc1ccc(CNc2ccc3c(c2)ncn3C(C)(C)C)cc1	4%	1.4µM*	?	?	15%
Cc1ccc(C(=O)Nc2ncc([N+](=O)[O-])s2)cc1	-7%	0.89µM*	2µM*	?	-6%
COc1ccc(NC(=O)CCC(=O)c2cccs2)cc1Cl	10%	28%	18%	10%	1%
Cc1cc(C)cc(NC(=S)N2CC(C)OC(C)C2)c1 (centres undefined)	1%	16µM*	?	-4%	-1%
O=C(Nc1cc(-c2nc3ncccc3o2)ccc1Cl)c1cccs1	0%	-24%	-18%	-6%	?
Cc1cc(OCc2n[nH]c(=S)n2-c2ccccc2)ccc1Cl	-3%	2.5µM*	3.5µM*	-7%	9%
COc1ccc(/C=N/NC(=O)c2ccncc2)cc1CN1CCOCC1	-40%	-16%	-1%	-1%	-21%
COc1ccc(-c2cc(C(=O)Nc3cccnc3)no2)cc1OC	-58%	0%	7%	?	3%
COc1ccc2oc(C(=O)N3CCN(C/C=C/c4ccccc4)CC3)c(C)c2c1	3%	·	·	?	23µM*
Cc1cccc(NC(=S)N2CCCCCC2)c1	0%	?	?	3%	?
